From PubChem BioAssay AID1159580 (chemical genetic matrix, 2015)
Several values for one entry are separate records, joined by “and”; a condition that tells them apart may be missing. Equal values may be shown once. In all, about 5,500 compounds went through this assay and about 2,000 (36%) were called active. About 18% were inconclusive and are not listed. Cut-off read from the data, not from the text of the source: active = normalized growth mostly below about 0.91 (no sharp cut-off); inconclusive = no clear call, values can overlap the other calls; inactive = mostly above about 0.92. This is one part of the list.

Test: chemical genetic growth profiling, strain panel (AID 1159580);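 note: tested at 20 µM; growth read once vehicle control cultures reached saturation at 30 °C; 1 = growth at the plate median or of vehicle wells; lower values mean less growth of the strain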
Settings: S. cerevisiae deletion strains, growth OD

Measured: normalized growth

CC(=O)Oc1c(C)c(C)c2c(c1C)CCC(C)(CCCC(C)CCCC(C)CCCC(C)C)O2 (stereo unspecified)
inactive: locus YAL021C, strain ccr4, stronger effect = lower value 1 | locus YAL026C, strain drs2, stronger effect = lower value 0.982 | locus YAL030W, strain snc1, stronger effect = lower value 0.976 | locus YBL061C, strain skt5, stronger effect = lower value 0.995 | locus YBR009C, strain hhf1, stronger effect = lower value 0.957 | locus YBR021W, strain FUR4, stronger effect = lower value 1.03 | locus YBR023C, strain chs3, stronger effect = lower value 0.99 | locus YBR171W, strain sec66, stronger effect = lower value 1 | locus YBR229C, strain ROT2, stronger effect = lower value 1.02 | locus YBR231C, strain swc5, stronger effect = lower value 0.995 | locus YBR279W, strain paf1, stronger effect = lower value 0.985 | locus YCL011C, strain gbp2, stronger effect = lower value 0.975 | locus YCL016C, strain dcc1, stronger effect = lower value 0.985 | locus YCL029C, strain bik1, stronger effect = lower value 0.995 | locus YCL061C, strain MRC1, stronger effect = lower value 0.998 | locus YCL069W, strain vba3, stronger effect = lower value 0.982 | locus YCR088W, strain abp1, stronger effect = lower value 0.978 | locus YDL005C, strain med2, stronger effect = lower value 0.979 | locus YDL035C, strain GPR1, stronger effect = lower value 1.01 | locus YDL040C, strain nat1, stronger effect = lower value 0.98 | locus YDL074C, strain BRE1, stronger effect = lower value 1 | locus YDL101C, strain DUN1, stronger effect = lower value 1.03 | locus YDL134C, strain PPH21, stronger effect = lower value 1.02 | locus YDL185W, strain tfp1, stronger effect = lower value 0.983 | locus YDL192W, strain arf1, stronger effect = lower value 1.01 | locus YDR001C, strain nth1, stronger effect = lower value 0.98 | locus YDR069C, strain doa4, stronger effect = lower value 0.983 | locus YDR101C, strain arx1, stronger effect = lower value 0.983 | locus YDR137W, strain rgp1, stronger effect = lower value 0.961 | locus YDR150W, strain NUM1, stronger effect = lower value 1.02 | locus YDR159W, strain sac3, stronger effect = lower value 0.968 | locus YDR162C, strain NBP2, stronger effect = lower value 1.03 | locus YDR195W, strain ref2 0.946 | locus YDR297W, strain sur2, stronger effect = lower value 0.987 | locus YDR318W, strain mcm21, stronger effect = lower value 1.01 | locus YDR334W, strain swr1, stronger effect = lower value 0.988 | locus YDR335W, strain msn5, stronger effect = lower value 0.993 | locus YDR388W, stronger effect = lower value 0.992 | locus YDR392W, strain spt3, stronger effect = lower value 1.03 | locus YDR502C, strain sam2, stronger effect = lower value 0.991 | locus YEL003W, strain gim4, stronger effect = lower value 0.983 | locus YEL037C, strain rad23, stronger effect = lower value 0.985 | locus YEL061C, strain CIN8 (second series), stronger effect = lower value 0.975 | locus YEL061C, strain CIN8, stronger effect = lower value 1.01 | locus YER015W, strain faa2, stronger effect = lower value 0.984 | locus YER016W, strain bim1, stronger effect = lower value 0.992 | locus YER110C, stronger effect = lower value 0.99 | locus YER111C, strain swi4, stronger effect = lower value 0.985 | locus YER155C, strain BEM2 (second series), stronger effect = lower value 1.01 | locus YER155C, strain BEM2, stronger effect = lower value 1.01 | locus YER167W, strain BCK2, stronger effect = lower value 1.02 | locus YFR010W, strain ubp6, stronger effect = lower value 0.981 | locus YGL078C, strain dbp3, stronger effect = lower value 0.993 | locus YGL086W, strain mad1, stronger effect = lower value 0.991 | locus YGL167C, strain pmr1, stronger effect = lower value 0.971 | locus YGL173C, strain kem1, stronger effect = lower value 0.99 | locus YGL227W, strain vid30, stronger effect = lower value 0.974 | locus YGL240W, strain doc1, stronger effect = lower value 1 | locus YGL248W, strain PDE1, stronger effect = lower value 1.03 | locus YGL253W, strain hxk2, stronger effect = lower value 0.977 | locus YGR078C, strain PAC10, stronger effect = lower value 1.03 | locus YGR135W, strain pre9, stronger effect = lower value 1.01 | locus YGR229C, strain SMI1, stronger effect = lower value 1.01 | locus YGR252W, strain gcn5, stronger effect = lower value 0.978 | locus YHR013C, strain ard1, stronger effect = lower value 0.949 | locus YHR027C, strain rpn1, stronger effect = lower value 0.989 | locus YHR030C, strain SLT2, stronger effect = lower value 1.02 and 1 | locus YHR079C, strain IRE1 (second series), stronger effect = lower value 1 | locus YHR079C, strain IRE1, stronger effect = lower value 0.964 | locus YHR094C, strain hxt1, stronger effect = lower value 0.989 | locus YHR129C, strain ARP1, stronger effect = lower value 1.02 | locus YHR142W, strain chs7, stronger effect = lower value 0.987 | locus YHR200W, strain rpn10, stronger effect = lower value 0.989 | locus YIL066C, strain RNR3, stronger effect = lower value 1.03 | locus YIL073C, strain SPO22, stronger effect = lower value 0.994 | locus YIL125W, strain kgd1, stronger effect = lower value 0.991 | locus YIR030C, strain dcg1, stronger effect = lower value 1.01 | locus YJL092W, strain hpr5, stronger effect = lower value 0.98 | locus YJL095W, strain BCK1 (second series), stronger effect = lower value 0.991 | locus YJL095W, strain BCK1, stronger effect = lower value 1.05 and 0.989 | locus YJL115W, strain asf1, stronger effect = lower value 1 | locus YJL129C, strain trk1, stronger effect = lower value 0.987 | locus YJL134W, strain LCB3, stronger effect = lower value 1.02 | locus YJL154C, strain vps35, stronger effect = lower value 0.989 | locus YJL164C, strain tpk1, stronger effect = lower value 0.995 | locus YJL166W, strain qcr8, stronger effect = lower value 0.989 | locus YJL168C, strain set2, stronger effect = lower value 1 | locus YJL187C, strain SWE1 (second series), stronger effect = lower value 1.02 | locus YJL187C, strain SWE1, stronger effect = lower value 0.991 | locus YJR043C, strain POL32, stronger effect = lower value 1.03 | locus YJR066W, strain TOR1, stronger effect = lower value 0.945 | locus YKL009W, strain mrt4, stronger effect = lower value 1.01 | locus YKL068W, stronger effect = lower value 1.01 | locus YKL085W, strain MDH1 (second series), stronger effect = lower value 0.997 | locus YKL085W, strain MDH1, stronger effect = lower value 0.997 | locus YKL160W, strain elf1, stronger effect = lower value 1 | locus YKL190W, strain CNB1, stronger effect = lower value 1.02 | locus YKR001C, strain vps1, stronger effect = lower value 0.999 | locus YKR026C, strain gcn3, stronger effect = lower value 0.976 | locus YKR091W, strain srl3, stronger effect = lower value 0.977 | locus YLL001W, strain dnm1, stronger effect = lower value 0.99 | locus YLL026W, stronger effect = lower value 0.98 | locus YLL041C, strain sdh2, stronger effect = lower value 0.992 | locus YLR027C, strain aat2, stronger effect = lower value 0.99 | locus YLR039C, strain RIC1, stronger effect = lower value 1.08 | locus YLR058C, strain SHM2, stronger effect = lower value 1.03 | locus YLR102C, strain apc9, stronger effect = lower value 0.993 | locus YLR113W, strain HOG1, stronger effect = lower value 0.949 | locus YLR221C, strain rsa3, stronger effect = lower value 1 | locus YLR258W, strain gsy2, stronger effect = lower value 0.97 | locus YLR262C, strain YPT6 (second series), stronger effect = lower value 0.989 | locus YLR262C, strain YPT6, stronger effect = lower value 1.09 | locus YLR268W, strain sec22, stronger effect = lower value 0.984 | locus YLR320W, strain mms22, stronger effect = lower value 0.984 | locus YLR330W, strain CHS5, stronger effect = lower value 1.02 | locus YLR342W, strain FKS1 (second series), stronger effect = lower value 1.04 | locus YLR342W, strain FKS1, stronger effect = lower value 0.979 | locus YLR357W, strain rsc2, stronger effect = lower value 1.01 | locus YLR370C, strain arc18, stronger effect = lower value 1 | locus YLR371W, strain rom2, stronger effect = lower value 0.981 | locus YLR384C, strain iki3, stronger effect = lower value 0.991 | locus YLR418C, strain cdc73, stronger effect = lower value 1.01 | locus YML016C, strain PPZ1, stronger effect = lower value 1.02 | locus YML032C, strain rad52, stronger effect = lower value 1.01 | locus YML120C, strain ndi1, stronger effect = lower value 1.01 | locus YML124C, strain tub3, stronger effect = lower value 0.991 | locus YMR058W, strain fet3, stronger effect = lower value 1.01 | locus YMR078C, strain ctf18, stronger effect = lower value 1 | locus YMR125W, strain sto1, stronger effect = lower value 1 | locus YMR129W, stronger effect = lower value 0.975 | locus YMR205C, strain PFK2, stronger effect = lower value 0.96 | locus YMR223W, strain ubp8, stronger effect = lower value 1.01 | locus YMR231W, strain pep5, stronger effect = lower value 0.976 | locus YMR307W, strain GAS1, stronger effect = lower value 1.07 | locus YNL067W, strain RPL9B, stronger effect = lower value 1.03 | locus YNL071W, strain lat1, stronger effect = lower value 1 | locus YNL183C, strain NPR1, stronger effect = lower value 0.949 | locus YNL209W, strain ssb2, stronger effect = lower value 0.986 | locus YNL233W, strain BNI4, stronger effect = lower value 1.01 | locus YNL248C, strain rpa49, stronger effect = lower value 1.05 | locus YNL250W, strain rad50, stronger effect = lower value 1 | locus YNL271C, strain bni1, stronger effect = lower value 0.995 | locus YNL298W, strain CLA4, stronger effect = lower value 0.995 | locus YNL307C, strain MCK1, stronger effect = lower value 0.987 | locus YNL322C, strain KRE1 (second series), stronger effect = lower value 0.99 | locus YNL322C, strain KRE1, stronger effect = lower value 1.02 | locus YNR049C, strain mso1, stronger effect = lower value 0.986 | locus YNR052C, strain pop2, stronger effect = lower value 0.984 | locus YOL012C, strain htz1 0.81 | locus YOL147C, strain pex11, stronger effect = lower value 0.991 | locus YOR001W, strain rrp6, stronger effect = lower value 1.01 | locus YOR061W, strain CKA2, stronger effect = lower value 1.03 | locus YOR069W, strain VPS5, stronger effect = lower value 1.01 | locus YOR070C, strain gyp1, stronger effect = lower value 0.988 | locus YOR080W, strain dia2, stronger effect = lower value 0.992 | locus YOR083W, strain WHI5, stronger effect = lower value 1.01 | locus YOR106W, strain vam3, stronger effect = lower value 0.977 | locus YOR136W, strain idh2, stronger effect = lower value 0.98 | locus YOR144C, strain elg1, stronger effect = lower value 0.986 | locus YOR184W, strain ser1, stronger effect = lower value 0.99 | locus YOR231W, strain MKK1, stronger effect = lower value 0.978 | locus YOR265W, strain rbl2, stronger effect = lower value 0.988 | locus YOR270C, strain vph1, stronger effect = lower value 0.976 | locus YOR290C, strain snf2, stronger effect = lower value 1.01 | locus YOR316C, strain cot1, stronger effect = lower value 0.997 | locus YPL051W, strain arl3, stronger effect = lower value 1.01 | locus YPL078C, strain atp4, stronger effect = lower value 0.995 | locus YPL106C, strain sse1, stronger effect = lower value 1.05 | locus YPL240C, strain hsp82, stronger effect = lower value 0.995 | locus YPL241C, strain CIN2, stronger effect = lower value 1.02 | locus YPL256C, strain CLN2, stronger effect = lower value 1.05 | locus YPR119W, strain clb2, stronger effect = lower value 0.995 | locus YPR141C, strain kar3, stronger effect = lower value 1 | locus YPR163C, strain tif3, stronger effect = lower value 0.991 | locus YPR167C, strain met16, stronger effect = lower value 0.995 | strain wtn01, stronger effect = lower value 0.977
